# Records with an inconclusive call do not appear. A call without a number means that no potency is given here. Calls of active or inactive are those of the source. Calls follow the shape of the dose curve; as a rule, active = well fitted activation curve with a large enough effect; inconclusive = small, poorly fitted or top-dose-only effect; inactive = no such curve, though single readings can be large or run the other way.
# Assay: qHTS Assay for Identifying a Potential Treatment of Ataxia-Telangiectasia: Secondary assay (no NCS) hit validation;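 also: phosphorylated KAP1 signal as a proxy for ATM-like kinase activity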
# Details: A-T patient fibroblasts, AlphaLISA, no DNA damage added, 90 min; series mostly up to 76.9 µM
# Outline: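 Without NCS-induced DNA breaks, ATM-like activity scored as phospho-KAP1 AlphaLISA signal (pKAP1/total KAP1 bead pair) in ATM-null F2112 fibroblasts; compound series up to 76.7 uM final, 37C incubation, lysates read on AlphaScreen protocol.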
# Potency is read from the fitted curve at half-maximal effect.
row,SMILES,Potency
1,CCC12CN(C(=O)c3ccc([N+](=O)[O-])cc3)CC(CC)(CN(C(=O)c3ccc([N+](=O)[O-])cc3)C1)C2=O,0.207 µM (active)
2,COc1ccc(Oc2ncnc3c2oc2ccc(Br)cc23)cc1,inactive
3,CCOC(=O)CNS(=O)(=O)Cc1ccccc1,inactive
4,O=C(N/N=C/c1ccncc1)c1ccc(COc2cccc3cccnc23)cc1,inactive
5,CC(C)CC(=O)Nc1c2c(nn1-c1cccc(Cl)c1)CS(=O)C2 (centres undefined),58.2 µM (active)
6,COc1cccc(OCCc2c(C)n[nH]c2C)c1,inactive
7,CC(C)CNS(=O)(=O)c1cc(C(=O)O)c(Cl)cc1Cl,inactive
8,COC(=O)Cn1ccc2cc(S(=O)(=O)N3CCCCC3)ccc21,inactive
9,COc1ccc(NCc2cc(=O)oc3cc(NC(C)=O)ccc23)cc1,inactive
10,Cc1c(Cc2ccccc2)c(NCCCO)n2c(nc3ccccc32)c1C#N,inactive
11,O=[N+]([O-])c1ccc(F)cc1F,32.8 µM (active)
12,CCN(CC)c1ccc2cc(-c3nc4ccccc4[nH]3)c(=O)oc2c1,inactive
13,CNC(=O)Cc1csc2ccc(C)cc12,inactive
14,COc1ccccc1N1CCN(C(=O)c2cc(=O)c3c(C)cc(C)cc3o2)CC1,inactive
15,COC(=O)c1cccc2c1-c1ccccc1/C2=N\NC(N)=O,inactive
16,NCC(=O)c1cccc2ccc[n+]([O-])c12,inactive
17,COc1ccccc1NC(=O)C1CCCN(S(=O)(=O)c2ccc(-n3cnnn3)cc2)C1 (centres undefined),inactive

row,SMILES,Potency
1,CN1C[C@@H]2C(c3ccccc3)C3(c4ccccc4)CC2(C3)[C@H]1c1ccccc1 (some centres undefined),20.7 µM (active)
2,CC(Oc1ccccc1)C(=O)Nc1cccc(NC(=O)c2ccco2)c1 (centres undefined),inactive
3,CCOc1cccc(/C=C/c2ccc3cccc(O)c3n2)c1OC,inactive
4,COc1ccc(C2NC(=S)NC3=C2N2CCC3CC2)cc1 (centres undefined),1.16 µM (active)
5,CCOC(=O)C1CCN(C(=O)c2cc3cc(Cl)ccc3[nH]2)CC1,inactive
6,CCc1oc(C(=O)OC)cc1CSC(=N)N,inactive
7,CCN(CC)CCNC(=O)CCc1c(C)nc2c(c(C)nn2-c2ccc(C)cc2)c1C,inactive
8,Cc1[nH]c2c(C)cccc2c1CN1CCC(CO)(Cc2ccccc2)CC1,1.84 µM (active)
9,O=C(CCC(=O)c1ccc(F)cc1)Nc1cccc(Br)c1,inactive
10,O=C(Nc1ccc([N+](=O)[O-])cc1)c1cc2ccccc2nc1Cl,inactive
11,COc1ccc2nc(C)cc(Nc3ccc(C(=O)O)cc3)c2c1,inactive
12,CCn1nc(C)c(CNC(=O)c2cc(COc3ccc(F)cc3Cl)on2)c1C,inactive
13,CCC(=O)c1ccc2c(c1)OCCO2,inactive
14,Cc1nn(-c2ccccc2)c2nc(C(Cl)(Cl)Cl)[nH]c(=O)c12,inactive
15,O=C1/C(=C/c2ccc(N3CCOCC3)o2)SC(=Nc2ccccc2)N1CCc1c[nH]c2ccccc12,inactive
16,CN(C)C(=O)c1nc2ccc(Cl)cn2c1CNCc1cccc(OC(F)(F)F)c1,inactive
17,O=C(NCCCN1CCOCC1)c1ccc2c(c1)N(Cc1cccc(F)c1)C(=O)c1ccccc1S2,inactive

# From PubChem BioAssay AID493201 (National Center for Advancing Translational Sciences (NCATS), 2011)
